# NSD2 HMT inh – NSD2 (human) methyltransferase inhibition | O96028 | hit rate 0.54% among 310,000 | AID 743445 | inhibition, % at 12.5 µM | NSD2 peptide methylation, AlphaScreen, 120 min; in the data active = inhibition above about 50%
# LMP1 NFkB inh – reduces LMP1-driven NF-kappaB luciferase signal; LMP1-induced NF-kappaB luciferase reporter cells, luminescence; inhibition, % at 12.5 µM; hit rate 0.69% among 350,000; in the data active = inhibition above about 41%
# Env fusion inh – HIV envelope-mediated fusion inhibition. HeLa-JRFL Env/CEM21 cell fusion, luciferase. inhibition, % at 12.3 µM. hit rate 1.1% among 360,000;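 active = mean replicate inhibition score of at least 50 and every replicate individually at or above 50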
# Glyco luc inh – blocks N-linked glycosylation in D54 reporter cells. reporter increase, % at 12.5 µM. D54 ERlucT glycosylation luciferase reporter, 24 h; percent of 100 nM tunicamycin response. hit rate 0.23% among 360,000;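 active = mean luciferase reporter signal, scaled so untreated is 0 and the glycosylation-blocking control 100, at or above a set limit in every replicate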;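 also: luciferase carries N-glycosylation sites so blocking glycosylation raises the light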
# Shn3 inh set2 – reduces Shn3 3'UTR luciferase signal in osteoblasts. AID 588674. inhibition, % at 12.5 µM. hit rate 0.52% among 360,000. Clone20 osteoblast Shn3 3'UTR firefly luciferase, 24 h;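 active = mean inhibition of at least 75% with every replicate also reaching 75%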
# PAX8 reporter – lowers PAX8-driven luciferase in RMG-I cells; RMG-I TPO-luciferase reporter, SteadyGlo, 24 h; inhibition, % at 12.6 µM; hit rate 1.2% among 360,000; AID 652154;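 active = mean replicate inhibition at least 60% with every replicate also reaching 60%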;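 also: luciferase light reporting Pax8 driven TPO promoter activity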
# Hits are given with their value; i = inactive; ? = inconclusive; nt = no result shown; ! = not active in a repeat; [ ] = dose if it differs, or a comment. Shown are actives, neighbours in structure and some others; about 2.8% of the full set was active somewhere.
SMILES,NSD2 HMT inh,LMP1 NFkB inh,Env fusion inh,Glyco luc inh,Shn3 inh set2,PAX8 reporter
C[C@H](CO)N1C[C@H](C)[C@@H](CN(C)S(=O)(=O)c2ccc(F)cc2)Oc2cc(C#Cc3ccncc3)ccc2S1(=O)=O,nt,nt,i,nt,nt,nt
CCN1CCN(C2=C(NS(=O)(=O)c3ccc(Br)cc3)C(=O)c3ccccc3C2=O)CC1,90,i,i,i,i,i
Fc1cccc(CN2C[C@@H]3N[C@H](C2)[C@@H]3c2ccc(-c3cccc(F)c3)cc2)c1,nt,nt,nt,nt,nt,94.4
Cc1ccc(S(=O)(=O)N2CCN(c3ncnc4sccc34)CC2)cc1C,i,i,nt,i,88,i
CCCCCCOc1ccc(/C(C)=N/NC2=NCCN2)cc1[N+](=O)[O-],i,i,i,i,i,i
COCC(=O)Nc1ccc2c(c1)C(=O)N(C)[C@@H]1CC[C@@H](CC(=O)NCCc3ccccc3)O[C@@H]1CO2,nt,nt,i,nt,nt,i
O=C1/C(=C/c2ccccc2)CCCc2ccccc21,nt,i,i,i,i,i
COc1ccc([C@@H]2[C@@H]3C(=O)N(C(C)(C)C)C(=O)[C@@H]3[C@]3(Cc4ccc(Cl)cc4)C(=O)N(c4cccc(C)c4)C(=O)N23)cc1,nt,i,89.7,i,i,i
C[C@H](CO)N1C[C@H](C)[C@@H](CN(C)S(=O)(=O)c2cn(C)cn2)Oc2c(NS(=O)(=O)c3ccc(Cl)cc3)cccc2C1=O,nt,nt,i,nt,nt,nt
CC1(C(=O)NCc2ccc3c(c2)OCO3)CCN1Cc1csc2ccccc12 (stereo not given),i,nt,98.3,i,i,i
CO[C@H]1CN(C)C(=O)c2ccc(NC(C)=O)cc2OC[C@H](C)N(C(=O)C2CCC2)C[C@H]1C,nt,nt,i,nt,nt,i
COc1cc(NC(=O)c2ccno2)cc(C(=O)Nc2cccc(C(F)(F)F)c2)c1,nt,i,i,i,i,i
C[C@H]1CN([C@@H](C)CO)C(=O)c2cc(C3=CCCC3)cnc2O[C@@H]1CN(C)Cc1ccc(F)cc1,nt,nt,i,nt,nt,nt
Cc1[nH]nc2c1C1(C(=O)N(Cc3ccc(Cl)cc3)c3ccccc31)C(C#N)=C(N)O2 (stereo not given),i,i,85,i,i,nt
CCCCc1nc(Cl)c(C#N)c2c1CCCC2,i,i,i,i,i,i
C[C@H](CO)N1C[C@H](C)[C@H](CN(C)Cc2ccc(Cl)c(Cl)c2)Oc2c(NS(=O)(=O)c3ccc(Cl)cc3)cccc2C1=O,nt,nt,91[16.7 µM],nt,nt,83
C[C@H]1CN([C@@H](C)CO)C(=O)CCCn2cc(nn2)CO[C@@H]1CN(C)Cc1ccc(-c2ccccc2)cc1,nt,nt,i,nt,nt,nt
CNC(=O)C[C@@H]1CC[C@H]2[C@H](COc3ccc(NC(=O)Nc4ccc(F)cc4)cc3C(=O)N2C)O1,nt,nt,i,nt,nt,i
CC1=CC(C)(C)N2C(=O)C3(SCC(=O)N3c3ccc(F)cc3)c3cc(C)cc1c32 (stereo not given),i,i,71.6,i,i,nt
O=C(Nc1ccc(Cc2ccncc2)cc1)c1ccc([N+](=O)[O-])o1,i,i,i,34,98,?
CC(=O)N(C)C[C@@H]1Oc2ncc(-c3ccc(C(=O)N(C)C)cc3)cc2C(=O)N([C@@H](C)CO)C[C@H]1C,nt,nt,i,nt,nt,i
CCCN(C)C[C@H]1OCCCC[C@H](C)Oc2ccc(NC(=O)Nc3ccc(C(F)(F)F)cc3)cc2C(=O)N([C@@H](C)CO)C[C@H]1C,nt,nt,i,nt,nt,i
O=C(N/N=C\c1ccc(CNS(=O)(=O)c2ccc(Cl)cc2)o1)C(=O)Nc1ccc(Oc2ccccc2)cc1,i,i,nt,51.8,i,nt
O=C(c1ccco1)N1CCCC(c2nc(-c3ccc(S(=O)(=O)NCc4ccccc4)cc3)no2)C1 (stereo not given),i,i,65,i,i,nt
CO[C@H]1CN(C)C(=O)c2cc(NS(=O)(=O)c3c(C)noc3C)ccc2OC[C@H](C)NC[C@H]1C,nt,nt,i,nt,nt,nt
SMILES,NSD2 HMT inh,LMP1 NFkB inh,Env fusion inh,Glyco luc inh,Shn3 inh set2,PAX8 reporter
CCn1c2ccccc2c2cc(NC(=O)COC(=O)c3cc(S(N)(=O)=O)c(Cl)cc3Cl)ccc21,i,i,i,40,i,i
CS(=O)(=O)c1ncc(Cl)c(C(=O)Nc2ccc3ccccc3c2)n1,i,i,i,i,96,89
CN(C(=O)c1ccc(S(=O)(=O)c2cccc(Cl)c2)c([N+](=O)[O-])c1)C1CCCCC1,i,i,59,i,i,i
C[C@@H](NC(=O)C[C@@H]1C[C@@H]2c3cc(NC(=O)Nc4ccccc4F)ccc3O[C@@H]2[C@@H](CO)O1)c1ccccc1,nt,nt,i,nt,nt,i
C[C@@H]1CN([C@@H](C)CO)S(=O)(=O)c2ccc(C#CC3CCCCC3)cc2O[C@H]1CN(C)Cc1cccnc1,nt,nt,i,nt,nt,nt
COc1ccc(S(=O)(=O)Nc2ccc3c(c2)CC(=O)N([C@H](C)CO)C[C@H](C)[C@H](CN(C)S(=O)(=O)c2ccc(OC)cc2)O3)cc1,nt,nt,56.2[16.7 µM],nt,nt,i
O=C(c1cnccn1)N1CC(=O)N2[C@H](C1)[C@@H](c1ccc(-c3cccc(F)c3)cc1)[C@@H]2CO,nt,nt,nt,nt,nt,i
